# Screens from PubChem.
# Compounds with a hit are over-represented: about 2.1% of the library has one in this group of screens.
# Rce1 inh: inhibitors of yeast Ras-converting enzyme. Q03530. yeast membranes, quenched prenylated peptide cleavage fluorescence. calls only. 290,000 compounds, 0.27% hits;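 active = fall in fluorescence gain of 50% or more versus controls, with final raw signal at or below 3038400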;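 note: plate controls were neutral control wells for no effect and wells lacking membranes for full effect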
# ADAM10 inh: ADAM10 inhibition, QFRET primary screen; inhibition, % at 7 µM; recombinant ADAM10, EDANS/DABCYL FRET peptide cleavage, 3 h; 370,000 compounds, 0.62% hits; AID 720582; O14672;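 active = inhibition above a per-campaign cutoff equal to the mean of compounds falling between control-based bounds plus 3 SD, cut at about 20% in these data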;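 note: 0% = DMSO wells while the 100% control is not disclosed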
# ADAM17 inh: inhibits human ADAM17; recombinant ADAM17, EDANS/DABCYL FRET peptide cleavage; inhibition, % at 6.95 µM; P78536; AID 720648; 370,000 compounds, 0.83% hits;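 active = inhibition above the mean of compounds lying between control limits plus 3 SD, set per campaign, cut at about 8.5% in these data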;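 note: 0% = DMSO-only wells as the low control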
# PLCb3 inh: PLC-beta3 (human) inhibition, primary screen; Purified PLC-beta3, fluorogenic substrate, fluorescence; 370,000 compounds, 0.18% hits; Q01970; inhibition, % at 12.2 µM;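 note: 0% = median of compound wells on plate and 100% = full blocker control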
# PLC-gamma1 inh: inhibitors of human phospholipase C gamma1; purified PLC-gamma1, fluorogenic substrate, fluorescence; AID 720700; inhibition, % at 12.2 µM; 370,000 compounds, 0.84% hits; P19174; in the data active = inhibition above about 9.5%
# PLCg1 ctr: inhibits human PLC-gamma1 in PLC-beta3 counter-screen. shares compounds with PLC-gamma1 inh. purified PLC-gamma1, fluorogenic substrate, fluorescence. inhibition, % at 12.3 µM. 3,300 compounds, 3.1% hits; in the data active = inhibition above about 9.5%
# PLCb3 confirm: human PLC-beta3 inhibition, confirmation; shares compounds with PLC-gamma1 inh; purified PLC-beta3, fluorogenic substrate fluorescence; inhibition, % at 12.3 µM; 3,300 compounds, 1% hits
# Starred values were filed as active, the others as inactive; i = inactive; ? = inconclusive; . = not tested or not shown; ! = not active in a repeat. Cut-off read from the data, not from the text of the source, unless noted: active = inhibition above about 11%; inactive = the rest.
SMILES,Rce1 inh,ADAM10 inh,ADAM17 inh,PLCb3 inh,PLC-gamma1 inh,PLCg1 ctr,PLCb3 confirm
CC1CCCCN1C(=O)C(Cc1ccccc1)N1C(=O)C2CCCCC2C1=O (stereo unspecified),i,3,3,11*,11*,-3,-3
Nc1ncccc1OCc1cccc(C(F)(F)F)c1,i,-2,-2,-8,-1,.,.
O=C(COC(=O)/C=C/c1cccc(F)c1)NC(=O)NCc1ccccc1,.,0,-1,-7,0,.,.
COc1cccc(/C=C/C(=O)OCCN2C(=O)c3ccccc3C2=O)c1,i,-12,-5,-15,-7,.,.
O=C(NCCc1ccccc1)c1ccc([N+](=O)[O-])cc1,i,2,7,2,4,.,.
CCOC(=O)[C@H]1[C@H]2COc3ccccc3[C@@H]2N2C(=O)CNC(=O)[C@@]12C,.,4,4,13*,7,-9,-2
COc1ccc(OCc2cc(C(=O)NC(C)Cn3cncn3)no2)c(Cl)c1 (stereo unspecified),i,6,-4,-8,11*,-9,-7
CC(=O)c1ccccc1OC(=O)CCN1C(=O)C2C3C=CC(C4CC34)C2C1=O (stereo unspecified),i,12,2,2,10*,-6,-1
COC(C(=O)NNS(=O)(=O)c1ccc([N+](=O)[O-])cc1)c1ccccc1 (stereo unspecified),i,14,1,7,12*,-5,-1
Cc1ccc(S(=O)(=O)N2CCOCC2)cc1NC(=O)CNCC1CCCCC1,i,5,-4,5,10*,-5,-1
COc1cccc(OC)c1C(=O)Nc1ccc(S(=O)(=O)Nc2ncccn2)cc1,i,-1,-2,-6,1,.,.
O=C(OC(C(=O)NCc1ccco1)c1ccc(Cl)cc1)c1cccs1 (stereo unspecified),i,-3,1,-6,1,.,.
COc1ccccc1C(=O)Nc1ccccc1N1CCN(S(C)(=O)=O)CC1,i,-6,8,8,11*,9,3
COc1ccc(NC(=O)NCCc2c[nH]c3ccccc23)c(OC)c1,i,8,0,-3,4,.,.
Cc1cccc(OC[C@@H](O)CN2CCC(C(O)(c3ccccc3)c3ccccc3)CC2)c1,.,-7,1,2,2,.,.
Cc1ccc(Nc2ccc(C(=O)O)cc2N)cc1,?,-135,-61,-81,-60,.,.
COc1ccc([N+](=O)[O-])cc1NC(=O)c1cn(-c2ccc(C)c(C)c2)c(=O)c2ccccc12,i,2,4,6,11*,-4,-2
Cc1ccsc1/C=C1\SC(N)=NC1=O,i,18,8,9,10*,-3,-2
CCOc1ccc(CN2CCC(C(=O)Nc3cccc(-c4ccn[nH]4)c3)CC2)cc1Cl,i,1,-1,-6,2,.,.
CC1CCN(CCCNC(=O)C2CC(=O)N(CCc3ccccc3)C2)CC1 (stereo unspecified),i,-9,-2,1,-2,.,.
N#Cc1ccc(S(=O)(=O)N2CCCc3nc(-c4ccccc4)ccc32)cc1,.,-10,-4,-11,-10,.,.
CCCCCCn1c(=O)n2n(c1=O)C[C@]1(OC(=O)NC3CCCC3)CN(S(=O)(=O)c3ccc(C)cc3)C[C@]1(O)C2,.,11,4,1,11*,-5,-2
CC1=NN(Cc2ccccc2)C(=O)C1,i,4,2,7,13*,-5,-3
O=C(O)CCCn1cc(NC(=O)COc2ccccc2)cn1,i,-5,6,-1,11*,-1,2
O=C(Nc1ccc(S(=O)(=O)Nc2ncccn2)cc1)c1ccc(Br)s1,.,-2,-2,-4,11*,-5,-1
SMILES,Rce1 inh,ADAM10 inh,ADAM17 inh,PLCb3 inh,PLC-gamma1 inh,PLCg1 ctr,PLCb3 confirm
COc1ccccc1NC(=O)c1ccccc1S(=O)(=O)c1ccc([N+](=O)[O-])cc1,i,3,2,-1,9.8*,-2,-2
O=[N+]([O-])c1ccc(-c2c(O)c3ccccc3c3nc4ccccc4nc23)cc1,i,1,2,11*,8,-2,-3
CCN1CCCC1CNCc1cc(OC)c(OC)c(OC)c1 (stereo unspecified),i,-5,-3,2,1,.,.
Cc1cc2oc(=O)cc(Cn3nnc(-c4ccc(Cl)cc4)n3)c2cc1C(C)C,i,.,.,.,.,.,.
COc1ccc(C(CCN(Cc2ccc(OC)c(OC)c2)C(C)=O)C(C)C)cc1 (stereo unspecified),i,-3,-4,-6,11*,1,1
O=C(NCCc1ccc(O)cc1)c1[nH]c(C(F)(F)F)nc1-c1ccccc1,.,3,6,4,13*,-8,-5
Cc1ccc2nc(NC(=O)C3CCN(S(=O)(=O)c4cnc[nH]4)CC3)sc2c1,i,2,5,6,9.6*,-9,0
Cc1ccc(C(=O)OCC(=O)Nc2ccc(C)c(S(=O)(=O)N3CCCCC3)c2)c(O)c1,.,-15,-3,0,0,.,.
Cc1cccc(NC(=O)c2cc(-c3cccnc3)nc3c(C)cccc23)n1,i,-16,-1,-9,-3,.,.
NS(=O)(=O)c1cccc(NC(=O)c2cc(=O)c3ccccc3o2)c1,i,12,1,-3,3,.,.
Cc1ccc(NC(=O)CN(C)C(=O)Cn2nnc(-c3ccccc3C)n2)cc1,.,6,-2,4,-2,.,.
Cc1ccc(/C=C2\SC(N)=NC2=O)s1,i,-2,-1,4,3,.,.
CCc1ccccc1NC(=O)CN1CCN(C(=O)CNC(=O)c2ccc(N3CCCC3=O)cc2)CC1,.,3,2,-4,12*,-4,2
Cc1cccc(OCC(=O)OCC(=O)N(CC(C)C)c2c(N)n(Cc3ccccc3)c(=O)[nH]c2=O)c1C,i,4,5,10,14*,-5,-1
COc1ccccc1CNC(=O)C(Cc1c[nH]c2ccccc12)NC(=O)OCc1ccccc1 (stereo unspecified),i,10,5,2,4,.,.
Cc1ccc(S(=O)(=O)N2CCN(CC(=O)NC3CCCc4ccccc43)CC2)cc1C (stereo unspecified),i,-3,8,5,11*!,-3,0
CCOC(=S)SCC(=O)N1CCc2cc(OC)ccc2C1C1C(=O)CCCC1=O (stereo unspecified),i,-8,-4,-5,-7,.,.
C/C(CC(=O)NC1CCCC1)=N\NC(=O)c1ccc([N+](=O)[O-])c(Cl)c1,.,1,5,8,14*,-6,-3
CN(CC(=O)NCc1ccccc1)Cc1cccc(F)c1,i,7,5,5,11*,-6,-3
COc1ccc(CNC(=O)c2ccccc2SCC(=O)NCc2ccco2)cc1,.,1,-1,-5,-3,.,.
